Data on 62 compounds can be found in PubChem BioAssay AID485344 (National Center for Advancing Translational Sciences (NCATS), 2010).

Each structure is given as a SMILES string. Out of some 340,000 compounds screened, about 6,900 (2%) were called active. Cut-off read from the data, not from the text of the source: active = inhibition above about 30%; inactive = below that, where a call was filed. This excerpt belongs to a sample that is enriched for actives.

Sequence of D(2) dopamine receptor (Homo sapiens) (P14416 whole entry, looked up): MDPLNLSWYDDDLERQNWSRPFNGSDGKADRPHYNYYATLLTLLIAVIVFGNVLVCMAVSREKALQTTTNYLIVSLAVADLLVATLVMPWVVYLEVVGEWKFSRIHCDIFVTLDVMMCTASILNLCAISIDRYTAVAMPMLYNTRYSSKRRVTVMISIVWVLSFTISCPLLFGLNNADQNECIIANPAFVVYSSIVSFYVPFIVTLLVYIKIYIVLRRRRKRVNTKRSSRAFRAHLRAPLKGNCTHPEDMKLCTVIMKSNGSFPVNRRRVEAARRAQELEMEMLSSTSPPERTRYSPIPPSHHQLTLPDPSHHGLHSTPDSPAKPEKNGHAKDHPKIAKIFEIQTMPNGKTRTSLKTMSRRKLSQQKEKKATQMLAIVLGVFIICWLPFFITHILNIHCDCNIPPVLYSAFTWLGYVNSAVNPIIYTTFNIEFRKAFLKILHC

In the assay the target is D(2) dopamine receptor (Homo sapiens) (UniProt P14416). The assay is described as follows: HTS Assay for Allosteric Antagonists of the Human D2 Dopamine Receptor: Primary Screen for Antagonists. Note: 0% is about no effect. Conditions: HEK293 TREx D2 cells, calcium flux, dopamine EC80; at 10 µM; active compounds read high. In outline:
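Dopamine at EC80 is the agonist stimulus; test compounds precede it by 180 s. Calcium flux read kinetically in a force-coupled, inducible HEK293 T-REx D2 cell line.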
On the technique in general: Calcium assays in cells follow changes in intracellular calcium, usually with a dye or a luminescent sensor.
As usually defined, the inhibition is the change of the read-out against control, counted positive when it falls. With `COc1cc2[nH]c(=O)n(Cc3ccc(C(=O)NC4CCN(Cc5ccccc5)CC4)cc3)c(=O)c2cc1OC`, the inhibition is 90.8% (active).

`O=C(O)CSc1ccc(S(=O)(=O)N2CCCC2)cn1`: the inhibition was -7.84% (inactive).

Turning to `COc1ccccc1N1CCN(CCCCOc2ccc(F)cc2)CC1`, the inhibition was 1.05% (inactive).

In the case of `CN(C(=O)Cn1nnc(-c2ccc(F)cc2)n1)C1CCS(=O)(=O)C1` (configuration not stated), the inhibition was 9.49% (inactive).

For the compound `CC(O)CNCCOc1cccc(Oc2ccccc2)c1` (configuration not stated), the inhibition is -19.3% (inactive).

In the case of `COc1ccc(S(=O)(=O)N2CCOCC2)cc1NC(=O)Cc1coc2cc(C)ccc12`, the inhibition was -8.41% (inactive).

On to `OCC1(CCOc2ccccc2)CCN(Cc2cn[nH]c2-c2ccccc2)CC1`, for which the inhibition was -12.6% (inactive).

Regarding `O=[N+]([O-])c1ccccc1/C=C/CN1CCCC(CO)C1` (configuration not stated), the inhibition is 35.4% (active).

As for `CCN(C(=O)COC(=O)Cc1c(F)cccc1Cl)c1c(N)n(Cc2ccccc2)c(=O)[nH]c1=O`, the inhibition was 4.82% (inactive).

On to `Cc1cc(C)cc(NC(=S)NCc2ccc(F)cc2)c1`, for which the inhibition was 17.7% (inactive).

`COc1ccc2oc(C(=O)OCC(=O)N(CC(C)C)c3c(N)n(Cc4ccccc4)c(=O)[nH]c3=O)c(C)c2c1`: the inhibition was -27.2% (inactive).

Turning to `Cc1ccc2c(c1)N(C(=O)CCC(=O)NCc1cccnc1)CCO2`, the inhibition is 13.2% (inactive).

With `COc1cc(OC)c2ccc(=O)oc2c1C(CCN1CCN(c2ccccc2)CC1)c1ccc2c(c1)OCO2` (configuration not stated), the inhibition is 94% (active).

As for `CNCC(O)CN1CCN(c2ccccc2OC)CC1` (configuration not stated), the inhibition is -12.4% (inactive).

Consider `O=C(CN1CCN(C(=O)c2ccco2)CC1)Nc1ccc(Cl)c(C(F)(F)F)c1`, for which the inhibition is 0.954% (inactive).

In the case of `Cc1cc(C(=O)N/N=C\C(Br)=C\c2ccccc2)c(C)o1`, the inhibition was 1.9% (inactive).

As to `CCN(CC(=O)Nc1cc(Cl)ccc1C)C(=O)CSCc1ccccc1`, the inhibition is 6.06% (inactive).

As to `COc1ccccc1OC(C)C(=O)Nc1ccc(S(=O)(=O)Nc2nccs2)cc1` (configuration not stated), the inhibition was -2.37% (inactive).

Take `CC(C)CN(C(=O)CSc1ncnc2sccc12)C1CCS(=O)(=O)C1` (configuration not stated): the inhibition is 6.11% (inactive).

With `CC(=O)Nc1ccc(OCC(O)CN2CCN(c3ccccc3Cl)CC2)cc1` (configuration not stated), the inhibition is 76.3% (active).

For the compound `O=C(CCc1nnc(CCCCc2ccccc2)o1)NC(c1cccnc1)C(F)(F)F` (configuration not stated), the inhibition is 32.7% (active).

For `O=C(c1ccc(Cl)nc1)N1CCN(S(=O)(=O)c2ccc3c(c2)OCCO3)CC1`, the inhibition is -22.8% (inactive).

As to `COc1ccc(Cl)cc1NC(=O)CN(C)C(=O)c1ccc2n[nH]nc2c1`, the inhibition is -5.47% (inactive).

For the compound `CCN(CC)CCNC(=O)c1ccc(NS(=O)(=O)c2ccc3c(c2)OCCO3)cc1`, the inhibition was 1.77% (inactive).

With `COc1cccc(CNC(=O)C(=O)NCCC2CCCCN2S(=O)(=O)c2ccc(C)cc2)c1` (configuration not stated), the inhibition was -3.22% (inactive).

With `Cn1c(SCC(=O)c2cccs2)nnc1-c1ccco1`, the inhibition was -10.8% (inactive).

On to `Cc1n[nH]c(=O)c2c(NC(=O)CSc3ccccc3F)oc(C)c12`, for which the inhibition was 0.909% (inactive).

`COc1ccccc1CN1CCN(Cc2cc(OC)c(OC)cc2OC)CC1`: the inhibition was -0.792% (inactive).

Consider `Clc1ccccc1CSc1nnc(-c2ccco2)c(-c2ccco2)n1`, for which the inhibition is 34.6% (active).

Consider `Cc1ccccc1-c1cc(C(=O)NCc2cccs2)n(CC2CC(c3cccnc3)=NO2)n1` (configuration not stated), for which the inhibition was 37.9% (active).

For `CCOc1ccc(S(=O)(=O)N2CCC(C(=O)NCC(=O)Nc3cccc(Cl)c3C)CC2)cc1`, the inhibition was 0.735% (inactive).

For `CCOc1ccc(NC(=O)CN(C)C(=O)c2cccc(S(=O)(=O)N3CCCC3)c2)cc1OCC`, the inhibition was -1.88% (inactive).

Turning to `CCNc1c(NS(=O)(=O)c2ccc(C3CCCCC3)cc2)c(=O)oc2ccccc12`, the inhibition is 16.7% (inactive).

`Cc1ccn2c(=O)nc(SCC(=O)NCc3ccc(F)cc3)nc2c1`: the inhibition was 17.8% (inactive).

As for `Cn1c(=O)[nH]c(=O)c2c1nc(N(CCO)Cc1ccccc1)n2Cc1ccccc1Cl`, the inhibition was 73.5% (active).

On to `Cc1ccc2[nH]c(=O)c(CN3CCCCC3)c(-c3ccccc3)c2c1`, for which the inhibition was -4.98% (inactive).

Consider `CC(C)(C)C(=O)COC(=O)c1cc(S(=O)(=O)N2CCCCC2)ccc1N1CCOCC1`, for which the inhibition is 1.2% (inactive).

Take `CC1(C)OC(=O)N2CCc3ccccc3C21C` (configuration not stated): the inhibition was 40.5% (active).

For `O=C(NCCc1ccc(F)cc1)c1ccc2nccnc2c1`, the inhibition is -19% (inactive).

Consider `COC(=O)c1ccc(CN(c2ccccc2OC)S(=O)(=O)c2cccs2)o1`, for which the inhibition was 36% (active).

As for `COc1cccc(OCc2cc(C(=O)N3CCN(C(=O)c4ccco4)CC3)no2)c1`, the inhibition is -3.13% (inactive).

Turning to `O=C(CCCc1ccccc1)NCc1ccccc1`, the inhibition is 7.76% (inactive).

With `O=C(c1cccc(Cl)c1)N1CCN(Cc2ccccc2)CC1`, the inhibition was 7.63% (inactive).

`CCn1c(COc2ccccc2)nnc1SCC(=O)NCc1ccco1`: the inhibition was -10.2% (inactive).

In the case of `Cc1sc2nc(COC(=O)C(NC(=O)c3ccc(Cl)cc3Cl)C(C)C)[nH]c(=O)c2c1C` (configuration not stated), the inhibition is 4.89% (inactive).

With `O=C(Nc1ccc(-n2cccn2)cc1)C1CCN(Cc2ccsc2)CC1`, the inhibition was 0.479% (inactive).

Take `O=C(CNS(=O)(=O)c1ccc2c(c1)OCCCO2)N1CCN(c2ccc(F)cc2)CC1`: the inhibition is -12.5% (inactive).

For `OC(COc1ccc(Br)cc1)CN1CCCC1` (configuration not stated), the inhibition was 15.6% (inactive).

With `COC(=O)c1cccc(NC(=O)CN2CCC(NC(=O)c3cc(OC)c(OC)c(OC)c3)CC2)c1`, the inhibition was -8.24% (inactive).

Consider `CC(=O)Nc1ccc(NC(=O)C(C)OC(=O)c2ccccc2C(=O)c2ccc(Cl)c([N+](=O)[O-])c2)cc1` (configuration not stated), for which the inhibition was 36.3% (active).

Take `CCCCOCCCNC(=O)c1ccccc1OCC`: the inhibition is -16% (inactive).

Consider `CCCCn1nc(C(=O)Nc2cccc(C(=O)NC3CC3)c2)c2ccccc2c1=O`, for which the inhibition is -27.4% (inactive).

Regarding `Cc1ccccc1C(=O)NCC(c1ccco1)N1CCc2ccccc21` (configuration not stated), the inhibition is -18.5% (inactive).

Turning to `O=C(CCCNS(=O)(=O)c1cccc2nsnc12)NCCN1CCN(c2ccccc2F)CC1`, the inhibition was 78.8% (active).

On to `COc1cc(OC)c(N2CC(C(=O)Nc3cc(Cl)ccc3N3CCOCC3)CC2=O)cc1Cl` (configuration not stated), for which the inhibition was -13.1% (inactive).

With `CC(C)Oc1ccc(C(=O)NCC(=O)Nc2ccc3c(c2)CCC3)cc1`, the inhibition is -1.68% (inactive).

For `COc1ccc(C(=O)OCC(=O)Nc2cccc(C(C)=O)c2)cc1OC`, the inhibition was 113% (active).

In the case of `CC1CCCN(CC(=O)Nc2cc(Cl)ccc2Oc2ccccc2)C1` (configuration not stated), the inhibition was -9.74% (inactive).

As for `COc1ccccc1NS(=O)(=O)c1ccc(C(=O)N2CCN(c3ccccc3O)CC2)cc1`, the inhibition is -20.7% (inactive).

Turning to `CCN(CC(=O)Nc1ccc(OC)cc1)C(=O)c1ccc(=O)n(Cc2ccccc2)n1`, the inhibition was 7.28% (inactive).

Consider `CC(C)CN(C(=O)CSc1nncn1C)C1CCS(=O)(=O)C1` (configuration not stated), for which the inhibition was -28.1% (inactive).

Take `CSc1nc(-c2ccco2)nn1C(=O)CCc1ccccc1`: the inhibition is 10.1% (inactive).
